Sampled rows, rich in hits. Any-hit rate of the full collection: about 2.2%.
CSC inhib: cancer stem cell inhibition; AID 2717; cancer stem cell-like cells viability, luminescence; 300,000 compounds, 1.1% hits; inhibition, % at 7.5 µM; in the data active = inhibition above about 75%; inconclusive = no clear call, values can overlap the other calls; tested in HMLE shEcad cells
Beta cell apopt: beta cell apoptosis inhibition. 300,000 compounds, 0.8% hits. AID 435005. protection from apoptosis, % (no concentration beside the values). INS-1E cytokine-induced death, ATP luminescence, 48 h; percent of positive-control rescue, neutral wells zero;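 active = Every replicate reaches about 75%, or at least half do and their mean reaches it too, limit read from the data; inconclusive = At least half of replicates reach the limit but their mean does not; inactive = Under half of replicates reach the limit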;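 note: higher means more ATP so stronger rescue from cytokine killing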
Calb FLC: C. albicans growth modulation with fluconazole; C. albicans CaCi-2 (fluconazole-resistant clinical isolate) + fluconazole, Alamar Blue growth, 48 h; growth inhibition, % (concentration not given with the values); 300,000 compounds, 0.57% hits; AID 1979;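 active = growth inhibition above about 58% in most replicates, limit read from the data, passing the limit was not always enough; inconclusive = exactly half the replicates above a set limit; inactive = most replicates below a set limit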;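 note: all wells also contain fluconazole at 8 µg/ml as a sub-toxic cotreatment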
PfHsp90 yeast 2: reduces growth (ATP signal) of yeast expressing P. falciparum Hsp90. S. cerevisiae expressing PfHsp90, BacTiter-Glo ATP, 48 h; yeast lacking PDR1 and PDR3 efflux regulators. inhibition, % at 9.4 µM. 310,000 compounds, 0.32% hits;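 active = every replicate shows inhibition above about 80%, whatever the replicate mean, limit read from the data; inconclusive = mean inhibition reaches the set limit but some replicate falls short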
Shn3 3UTR inh: reduces Shn3 3'UTR luciferase signal in osteoblasts | Clone20 osteoblast Shn3 3'UTR firefly luciferase, 24 h | inhibition, % at 12.5 µM | 360,000 compounds, 0.52% hits | AID 588674;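 active = mean inhibition of at least 75% with every replicate also reaching 75%; inconclusive = mean inhibition at least 75% but some replicate below; inactive = mean inhibition below 75%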
Hits are given with their value; i = inactive; ? = inconclusive; nt = no result shown; + = active, no number.

SMILES	CSC inhib	Beta cell apopt	Calb FLC	PfHsp90 yeast 2	Shn3 3UTR inh
COc1cc(/C=C/c2ccc3cccc(OC)c3n2)c(OC(C)=O)c([N+](=O)[O-])c1	78	i	i	i	i
Cc1ccc(-c2nc(COC(=O)C3=NN(c4ccccc4)C(=O)CC3)cs2)cc1	i	i	nt	i	i
Cc1ccc(NC(=O)c2cc(S(=O)(=O)NCCC3=CCCCC3)ccc2F)cc1F	i	106.9	i	i	92.0
CC1(C)Cc2c(cnn2-c2cccc(F)c2)C(NC(=O)CSc2ccncc2)C1 (configuration not stated)	i	i	i	i	i
COc1cc(-c2noc(C)c2C#Cc2ccc(N)cc2)cc(OC)c1OC	108	i	i	i	i
OC(c1ccc(F)cc1)c1nc(-c2cccs2)cs1 (configuration not stated)	nt	nt	nt	nt	i
Brc1cc2ccccc2[n+](Cc2ccccc2)c1	i	i	i	i	i
COc1cc(OC)cc(-c2sc3ccc(OC)cc3c2-c2ccc(OCCN3CCOCC3)cc2)c1	nt	nt	nt	i	i
CN(CCCNC(=O)CCCOc1cc(=O)n(C)c2ccccc12)Cc1ccccc1	i	i	116.5	i	i
CCN1CCN(c2nc3c(C)cccn3c(=O)c2/C=C(\C#N)C(=O)NC)CC1	i	i	i	i	i
O=C(Nc1cc(-c2ccccc2)nn1C1CCCCC1)c1ccc(Cl)cc1	nt	97.3	nt	i	i
Cc1ccc(C(=O)ONC(=O)c2ccc(Cl)cc2)cc1[N+](=O)[O-]	i	i	i	108	i
Cc1ccc(-n2nc3c([n+]2[O-])CCc2c-3no[n+]2[O-])cc1	i	i	i	i	90
Oc1c(Cl)cc(CN2CCCCC2)c2cccnc12	87.0	111.2	i	i	i
Cc1ccc(Nc2nc(N)c([N+](=O)[O-])c(N3CCOCC3)n2)cc1C	i	i	?	i	i
CC1(C)CC(=O)C2=C(C1)OC1=C(C(=O)CC(C)(C)C1)C2c1ccc(O)cc1O	i	101.7	i	i	93.8
O=C(COC(=O)c1ccccc1NC(=O)c1ccccc1)c1cccc([N+](=O)[O-])c1	i	i	i	i	i
N#CC(C#N)=C1C=CC=CN1/C(=C\c1ccco1)C(=O)c1ccc(Br)cc1	i	100.8	nt	i	89.6
Cc1ccc2nc(-c3ccccn3)c(Nc3ccccc3C)n2c1	?	101	i	i	i
O=C(CNC(=O)c1ccc(Cl)cc1Cl)Nc1ccc(F)cc1	i	i	i	i	i
COc1ccccc1CNc1ncnc2cc(Cl)ccc12	nt	nt	i	i	i
CCCN(CCC)CC(O)Cn1cc(/C=C/C(=O)c2ccccc2)c2ccccc21 (configuration not stated)	nt	nt	i	i	i
CC(C)(C)c1ccc2c(c1)OC(C(=O)N/N=C\c1ccc[nH]1)CO2 (configuration not stated)	119	i	i	i	?
CCN(CC)C(=S)Sc1c(-c2ccccc2)c2cc(Cl)ccc2[nH]c1=O	i	i	i	i	87.0
CSCCC(NC(=O)COc1ccccc1)C(=O)OC(C)C(=O)Nc1ccccc1C (configuration not stated)	i	i	i	i	i
SMILES	CSC inhib	Beta cell apopt	Calb FLC	PfHsp90 yeast 2	Shn3 3UTR inh
O=C(NCC1CCCCC1)c1cc2ccccc2cc1O	83.3	i	i	i	i
O=C(Nc1ccccc1)OCN1C(=O)c2ccccc2C1=O	i	i	69	i	i
CCCOc1ccc(N)cc1N	i	99	i	i	i
O=S(=O)(O)c1cc(O)c2c(O)c(N=Nc3cc(Cl)ccc3O)c(S(=O)(=O)O)cc2c1	i	i	84.8	i	i
O=C(CN1C(=O)c2ccccc2C1=O)Nc1ccccc1	i	i	i	i	i
Cc1noc(C)c1CSCC(=O)N1CCN(c2ccc(F)cc2)CC1	i	i	i	i	i
CCCCC(=O)NC(c1ccc(N(CC)CC)cc1)c1ccc2cccnc2c1O (configuration not stated)	+	89	121	i	94
CN(CCNC(=O)CCCOc1cc(=O)n(C)c2ccccc12)Cc1ccccc1	i	i	?	i	i
CCOC(=O)c1nc(S(C)(=O)=O)ncc1Cl	nt	nt	i	i	96
CC(=O)N1c2ccc(S(=O)(=O)N3CCCC3)cc2CC1C(=O)NCc1ccccc1F (configuration not stated)	i	nt	i	i	i
CC1(C)C(C=C(Cl)Cl)C1C(=O)Nc1ccc([N+](=O)[O-])cc1 (configuration not stated)	i	96.2	nt	nt	nt
CCCOc1ccc(C(=O)C(c2ccccc2)N2CCOCC2)cc1 (configuration not stated)	i	i	i	i	i
O=C(N[C@@H]1C/C=C\C[C@H](CC(=O)N(CCO)Cc2ccccc2)C(=O)NC[C@@H](c2ccccc2)OC1=O)OCC1c2ccccc2-c2ccccc21	nt	i	nt	i	90
C/C(=N\NC(=O)c1ccc(Cl)c(Cl)c1)c1ccccn1	81	93	i	i	91
C1=C(c2sc3ccccc3c2-c2ccc(OCCN3CCOCC3)cc2)CCCC1	88	i	nt	i	i
Cc1cc(NCCCn2ccnc2)n2ncc(-c3ccc(Cl)cc3)c2n1	i	i	i	i	i
COc1cc(C(=O)OCC(=O)NC(=O)C2CCCCC2)ccc1OC(F)F	i	i	i	i	i
CCSc1ccc(NC(=O)c2cccnc2)cc1	i	104	nt	i	i
Cc1ccccc1OCC(=O)NCCNC(=O)c1ccccn1	nt	i	i	i	i
Cc1cc(C)c2c(N)c3cccc(C)c3nc2n1	i	98	i	i	i
O=C1N/C(=C/c2ccc(N3CCOCC3)o2)C(=O)N1c1ccccc1	80	i	nt	i	92
CC(=O)C1=C(c2ccc(Br)cc2)C(=O)c2ccccc2C1=O	113.9	107.2	i	101.7	97.3
CCCC1C(c2ccco2)NC(c2ccco2)CC1(C)O (configuration not stated)	i	i	89	i	i
COc1ccccc1-c1sc2cc3c(cc2c1-c1ccc(OCCN2CCCCC2)cc1)OCO3	nt	i	nt	i	i
O=C(O)c1ccc(-c2nc(-c3ccc(Cl)cc3Cl)cs2)cc1	i	i	i	i	i
CCOC(=O)c1ccccc1NC(=O)c1cccc([N+](=O)[O-])c1	i	i	108	i	i
COCCNC(=O)NC1(C(F)(F)F)Oc2ccc(Cl)cc2O1 (configuration not stated)	75.1	i	i	nt	i
C=CCc1cccc(/C=N/NC(=O)CCC(=O)Nc2ccc(F)cc2)c1O	i	93	i	i	i
CC1CC(=O)Nc2ccccc2N1C(=O)CSc1nnnn1C(C)C (configuration not stated)	nt	i	nt	i	i
